Reference: PubChem BioAssay (Tox21)
Records with an inconclusive call do not appear. Activity calls are given as the source filed them. Calls come from the whole dose curve; as a rule, active = well fitted curve in the direction sought with a large enough effect in the repeat runs; inconclusive = weak or mixed curves; inactive = no such curve, though single readings can be large; an effect the other way counts as inactive or inconclusive.

Key:
[1] = qHTS RealTime-Glo MT Cell Viability Assay in HepG2 cells - 32 hour (AID 1224877); note: nearly all actives have a fitted effect of over 55% in size
Method in brief: (§1)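 qHTS, HepG2, 600 cells/well, RealTime-Glo (NanoLuc + prosubstrate) added with cells; 5 h preincubation; DMSO compound addition; 37 C; luminescence at 0/8/16/24/32/40 h.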

[2] = A CellTox Green Cytotoxicity Assay to monitor cytotoxicity in HepG2 cells - 24 hour (AID 1224878); note: nearly all actives have a fitted effect of over 45% in size
Method in brief: (§2)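 Fluorescent DNA-binding dye, 600 HepG2 cells/well, 5 h preincubation then compound in DMSO; same plates read at 0–40 h, 37 C.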

[3] = A CellTox Green Cytotoxicity Assay to monitor cytotoxicity in HepG2 cells - 40 hour (AID 1224879); note: nearly all actives have a fitted effect of over 40% in size
Method in brief: as §2

[4] = qHTS RealTime-Glo MT Cell Viability Assay in HEK293 cells - 0 hour (AID 1224880); note: top concentration of the series differs between compounds; nearly all actives have a fitted effect of over 45% in size
Method in brief: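 Measured as luminescence from the same continuously cultured HEK293 wells at successive time points (0, 8, 16, 24, 32, 40 h) after compound addition. Reagent present from seeding; dosing at 5 h; incubation 37 C.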

[5] = A CellTox Green Cytotoxicity Assay to monitor cytotoxicity in HepG2 cells - 0 hour (AID 1224882); note: nearly all actives have a fitted effect of over 35% in size
Method in brief: as §2

[6] = A CellTox Green Cytotoxicity Assay to monitor cytotoxicity in HepG2 cells - 32 hour (AID 1224883); note: nearly all actives have a fitted effect of over 50% in size
Method in brief: as §2

[7] = A CellTox Green Cytotoxicity Assay to monitor cytotoxicity in HEK293 cells - 8 hour (AID 1224884); note: nearly all actives have a fitted effect of over 35% in size
Method in brief: (§3)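 Homogeneous no-lysis format: HEK293 cell suspension mixed with CellTox Green reagent, seeded, incubated 5 h at 37 C/5% CO2, then dosed by pintool with compound in DMSO.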

[8] = qHTS RealTime-Glo MT Cell Viability Assay in HepG2 cells - 16 hour (AID 1224885); note: nearly all actives have a fitted effect of over 50% in size
Method in brief: as §1

[9] = qHTS RealTime-Glo MT Cell Viability Assay in HEK293 cells - 24 hour (AID 1224886); note: top concentration of the series differs between compounds; nearly all actives have a fitted effect of over 50% in size
Method in brief: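 Assay medium contained NanoLuc luciferase plus cell-permeant prosubstrate, added with HEK293 cells at 600 cells/well. After 5 h at 37 C/5% CO2 compounds were added; plates stayed at 37 C for 40 h with serial luminescence reads.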

[10] = A CellTox Green Cytotoxicity Assay to monitor cytotoxicity in HEK293 cells - 32 hour (AID 1224881); note: nearly all actives have a fitted effect of over 40% in size
Method in brief: as §3

Measured: Potency

c1ccc(-c2nn[nH]n2)cc1
not listed: [10]
inactive: all other assays above

C=C(C)[C@@H]1CC=C(C)C(=O)C1
not listed: [10]
inactive: all other assays above

N#CCC(=O)NN
not listed: [10]
inactive: all other assays above

CO[C@@]1(NC(=O)Cc2cccs2)C(=O)N2C(C(=O)O)=C(COC(N)=O)CS[C@@H]21
not listed: [10]
inactive: all other assays above

COC(=O)c1cc(Cl)cc(Cl)c1
not listed: [10]
inactive: all other assays above

C=C(C)c1cccc(C(C)(C)N=C=O)c1
not listed: [10]
inactive: all other assays above

CC1c2ccccc2CN1NC(=O)c1ccc(Cl)c(S(N)(=O)=O)c1 (configuration not stated)
not listed: [10]
inactive: all other assays above

O=C=NCC1CCCC(CN=C=O)C1 (configuration not stated)
not listed: [10]
inactive: all other assays above

CC(=O)OCC(=O)Nc1cc(C#N)cc(NC(=O)COC(C)=O)c1Cl
not listed: [5]
inactive: all other assays above

CCCCCCCCCOC(=O)c1ccccc1C(=O)OCCCCCCCCC
not listed: [5]
inactive: all other assays above

CCCCSCCCC
not listed: [5]
inactive: all other assays above

COc1cc(/C=C/C(N)=O)cc(OC)c1OC
not listed: [10]
inactive: all other assays above

OCC1CCC(CO)CC1 (configuration not stated)
not listed: [5]
inactive: all other assays above

CCC(C)C(=O)OCCc1ccccc1 (configuration not stated)
not listed: [10]
inactive: all other assays above

CC(=O)OC1CCCCC1C(C)(C)C (configuration not stated)
not listed: [2]
inactive: all other assays above

C=CCCCCCCCC
not listed: [3] | [4] | [10]
inactive: all other assays above

C[Si]1(C)O[Si](C)(C)O[Si](C)(C)O[Si](C)(C)O[Si](C)(C)O1
not listed: [5] | [10]
inactive: all other assays above

C=CCCCC
not listed: [3]
inactive: all other assays above

C/C=C(\C)C(C)=O
not listed: [4]
inactive: all other assays above

CCC(C)C(C)=O (configuration not stated)
not listed: [2]
inactive: all other assays above

O=Cc1cc2ccccc2o1
not listed: [3] | [5]
inactive: all other assays above

CC(C)C1OCCN1CCOC(=O)NCCCCCCNC(=O)OCCN1CCOC1C(C)C (configuration not stated)
not listed: [3]
inactive: all other assays above

C[C@@H](O)C(=O)O
not listed: [3] | [10]
inactive: all other assays above
